# Assay results from PubChem BioAssay AID651871 (Sanford-Burnham Center for Chemical Genomics, 2012).
# Tested on: HL-1
# Assay: cardiomyocyte survival under oxidative or metabolic stress – cell-based, panel, H9c2 and HL-1, ATP luminescence, set 2, SAR follow-up (AID 651871);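 further: cells exposed to stressor for 2 h before ATP readout; reference of the scale not given here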
# Settings: H9c2/HL-1 cardiomyocytes, 2-deoxyglucose stress, with 2-deoxyglucose, run 10, at 19.8 µM (top of the series)
structure (smiles),measurement,value
COc1ccc2c(c1OC)C(=O)N1c3ccccc3C(=O)N(Cc3cccc(Cl)c3Cl)C21 (stereo unspecified),activity (protection/inhibition),33.5%
